Reference: PubChem BioAssay AID463173 (ICCB-Longwood Screening Facility, Harvard Medical School, 2010)
The whole screen tested about 52,000 compounds, of which about 4,300 (8.3%) were called active. Rule as the data show it: active = survival mostly below about 52% (no sharp cut-off); inactive = mostly above about 56%. This excerpt belongs to a sample that is enriched for actives.

system: DeltatarO mutant; experiment: S. aureus survival, RN4220 and DeltatarO strains – OD600, teichoic acid synthesis inhibitors, primary screen (AID 463173); conditions: S. aureus RN4220 wild type/DeltatarO growth, OD600, 18 h, stronger effect = lower value, screened at 18.75 µg/mL (by protocol)

Structure (SMILES) | survival
Cc1cccc(OCC(=O)N(Cc2ccc(C(C)C)cc2)Cc2ccco2)c1C | 49% (inactive)
CCOc1ccc(NC(=O)CSc2ncc3c(n2)-c2ccccc2N(Cc2ccccc2C)S3(=O)=O)cc1 | 91% (inactive)
O=C(Nc1ccc(C(=O)OCc2cc(=O)n3ccsc3n2)cc1)c1cccc(F)c1 | 102% (inactive)
CCOc1ccccc1CNC(=O)c1cccc(NC(=O)c2nsc3ccccc23)c1 | 88% (inactive)
CCOC(=O)N1CCC(NC(=O)c2cnn(-c3cccc(C)c3)c2-n2cccc2)CC1 | 85% (inactive)
O=C(Nc1ccccc1[N+](=O)[O-])c1csnn1 | 73% (inactive)
Cc1cccc(C(=O)Nc2nnc(S(=O)(=O)N3CCCc4ccccc43)s2)c1 | 17% (active)
COc1ccc(N2CCN(Cc3nc(-c4ccc(C)cc4)no3)CC2)cc1 | 48% (inactive)
COCCCNC(=O)Cn1cnc2sc(C)c(S(=O)(=O)N3CCC(C)CC3)c2c1=O | 69% (inactive)
CCn1c(SCC(=O)c2ccc([N+](=O)[O-])cc2)nnc1-c1ccc(Cl)cc1 | 70% (inactive)
O=C(NCCc1ccc(Cl)cc1)c1ccc2c(c1)N(Cc1ccc(Cl)cc1)C(=O)CS2 | 50% (inactive)
O=C(CSc1nnc(-c2cccs2)o1)N1c2ccccc2CCc2ccccc21 | 70% (inactive)
CCN(CC)CCn1c2c(c(SCC(=O)Nc3cccc(C(F)(F)F)c3)nc1=O)CCC2 | 74% (inactive)
CC(=O)N1CCC(N(Cc2ccco2)C(=O)Nc2cccc(C)c2)CC1 | 130% (inactive)
CCOc1ccccc1NC(=O)N(Cc1ccc(C)o1)C1CCN(C(C)=O)CC1 | 101% (inactive)
O=C(NCc1ccccc1Cl)c1cnc2sc(N3CCCCC3)nn2c1=O | 76% (inactive)
CC1=C(C(=O)Nc2ccccc2C)C(c2ccc[nH]2)n2ncnc2N1 (centres undefined) | 102% (inactive)
COc1cc(OC)cc(-n2nnc(-c3nc(-c4ccccc4Cl)no3)c2N)c1 | 86% (inactive)
O=C1CC(C(=O)NCc2ccco2)C2(CCCCC2)O1 (centres undefined) | 85% (inactive)
COc1ccc(Nc2cc(C(=O)NCc3ccccc3)c3ccccc3n2)cc1 | 97% (inactive)
CCCCN(CC)C(=O)CSc1nc2n[nH]c(C)c2c(=N)n1-c1cccc(C)c1 | 88% (inactive)
Cc1cccc(C)c1NC(=O)CCS(=O)(=O)c1cccc2nonc12 | 74% (inactive)
Cc1nc(C)c(C(=O)N/N=C/c2ccc(O)cc2O)cc1C(=O)N/N=C/c1ccc(O)cc1O | 80% (inactive)
CCOc1ccc(-n2ccnc2SCC(=O)Nc2cccc3ccccc23)cc1 | 68% (inactive)
Cc1ccc(CN2C(=O)CN(C3CCC(C)CC3)C(=O)C2c2ccc(F)cc2)cc1 (centres undefined) | 91% (inactive)

Structure (SMILES) | survival
CC(=O)c1c(C)oc2c(Cl)cc(NS(=O)(=O)c3cc(C)c(C)cc3C)cc12 | 157% (inactive)
Nc1nonc1/C(=N/O)N1CCCC1 | 113% (inactive)
O=C(Nc1ccc(F)cc1)[C@@H](c1ccccc1)N1Cc2ccccc2C1=O | 38% (active)
Cc1ccccc1C(=O)OCc1cc(=O)n2nc(C(C)C)sc2n1 | 81% (inactive)
COc1ccc(NC(=O)c2ccco2)cc1NC(=O)c1ccccc1[N+](=O)[O-] | 49% (inactive)
CCC(=O)N1CCc2cc(Br)cc(S(=O)(=O)CCC(=O)NCc3ccc(Cl)cc3)c21 | 78% (inactive)
O=C(c1ccccc1Cl)N1CCCCC1CCN1CCCCC1 (centres undefined) | 100% (inactive)
COc1ccc(NC(=O)C2=C(C)Nc3nc(SCc4ccccc4)nn3C2c2cc(OC)ccc2OC)cc1 (centres undefined) | 78% (inactive)
O=C(c1ccc(Cl)cc1)C1CCN(C(=O)N2CCOCC2)CC1 | 66% (inactive)
CN1CCN(C(=O)C23CC4CC(CC(C4)C2)C3)CC1 | 111% (inactive)
CCC(C)NC(=O)C1CCN(S(=O)(=O)c2ccc3c(ccn3CC)c2)CC1 (centres undefined) | 8% (active)
CCCCN(C)CCNC(=O)c1ccc2c(c1)NC(=O)CN2 | 71% (inactive)
COc1ccccc1NC(=O)c1ccc(-c2nc(COc3ccc(C)cc3)c(C)o2)cc1 | 83% (inactive)
Cc1ccc(NC(=O)CSc2nnc(-c3cc4occc4n3C)n2-c2ccccc2C)c(C)c1 | 88% (inactive)
Cc1ccc(Cn2c(CNS(=O)(=O)c3ccc(F)c(Cl)c3)nc3cccnc32)cc1 | 126% (inactive)
CCC(Oc1ccccc1)C(=O)Nc1nnc(S(=O)(=O)N(CC)CC)s1 (centres undefined) | 104% (inactive)
Cc1ccc(Cn2ccnc2SCC(=O)Nc2ccc3c(c2)OCO3)cc1 | 92% (inactive)
CCOC(=O)C1=C(CS(=O)(=O)c2ccc(OC)c(Cl)c2)NC(=O)NC1c1cccc(OC)c1 (centres undefined) | 59% (inactive)
CCn1c(O)c(/C=C/c2nc3ccccc3n2CC)sc1=S | 78% (inactive)
Cc1ccc(C)c(Cn2c(-c3cccs3)nc3ccccc32)c1 | -3% (active)
CCC(C)c1ccc2oc(-c3ccc(NC(=O)c4cc5ccccc5o4)cc3)nc2c1 (centres undefined) | 46% (active)
Cc1ccc(CNC(=O)Cn2c(SCC(=O)Nc3ccc(F)cc3)nc3ccccc32)cc1 | 126% (inactive)
Cc1ccc2onc(CC(=O)N3CCN(c4ccccc4)CC3)c2c1 | 40% (active)
CC(C)COC(=O)Cc1c(O)c2ccccc2[nH]c1=O | 39% (active)
CCCSc1nc2sc3c(c2c(=O)n1-c1ccc(C)c(Cl)c1)CCN(C(C)=O)C3 | 81% (inactive)

Structure (SMILES) | survival
CCN(CC)C(=O)CSc1nc(-c2ccc(C)cc2)nc2c1Cc1c(CO)cnc(C)c1O2 | 39% (active)
CCOc1ccc(N(CC)C(=O)c2cc3c(s2)-c2ccc(Cl)cc2SC3)cc1 | 81% (inactive)
CCOC(=O)c1cnc2ccc(OCC)cc2c1Nc1cc(Cl)c(OC)cc1OC | 51% (active)
c1ccc(N2CCN(N=C3c4ccccc4-c4ccccc43)CC2)nc1 | 18% (active)
CSc1cccc(-n2nnc(-c3nsc(NC(=O)c4cccs4)n3)c2C)c1 | 73% (inactive)
COc1ccc(CCNc2nc(-c3ccc(F)cc3)cc(C(F)(F)F)n2)cc1OC | 109% (inactive)
COc1ccc(C)cc1S(=O)(=O)Nc1cccc(-c2ccc(N3CCC(C)CC3)nn2)c1 | -2% (active)
COc1cccc(CSc2nc3ccncc3n2CC(=O)Nc2ccc(OC)c(OC)c2OC)c1 | 98% (inactive)
Cc1cc(Nc2ccccc2C)nc(-n2nc(C)cc2C)n1 | 83% (inactive)
CCS(=O)(=O)c1ncc(Cl)c(C(=O)N(Cc2ccccc2)Cc2ccco2)n1 | 52% (inactive)
CCOc1ccc(-c2cc(NC(=O)c3cccc(Cl)c3)c(C(=O)OC)s2)cc1 | 77% (inactive)
CCOC(=O)c1c(C)[nH]c(C)c1S(=O)(=O)NCC(=O)N1CCN(c2ccccc2OC)CC1 | 102% (inactive)
COc1ccc(N2CCN(C(=O)Cn3nc(Cc4cccnc4)c4ccccc4c3=O)CC2)cc1 | 108% (inactive)
Oc1ccccc1C1OC2CCCCC2C2=CCCCC21 (centres undefined) | 34% (active)
COc1ccccc1-n1nc(-c2ccccc2)c2cnc3cc(C(F)(F)F)ccc3c21 | 81% (inactive)
CCCCCNc1nc2c(-c3ccccc3)nnn2c2ccccc12 | 80% (inactive)
N#Cc1ccccc1Cn1c(=O)n(Cc2ccc(C(=O)NC3CCN(Cc4ccccc4)CC3)cc2)c(=O)c2ccccc21 | 90% (inactive)
CCCCOc1nnc(-c2ccc(OCC)cc2)c2ccccc12 | -12% (active)
CCOC(=O)c1cnc2cc(C(F)(F)F)ccc2c1N1CCN(c2cccc(Cl)c2)CC1 | 84% (inactive)
CCOC(=O)c1noc2ncn(CC(=O)Nc3ccc(F)cc3Cl)c(=O)c12 | -5% (active)
COc1ccc(-c2nc3ccccc3o2)cc1NC(=O)CSc1ccc(Cl)cc1 | 72% (inactive)
CCOC(=O)c1ccc(NC(=O)C(C)N(c2ccc(OCC)cc2)S(C)(=O)=O)cc1 (centres undefined) | 62% (inactive)
CCS(=O)(=O)c1ncc(N(Cc2ccc(F)cc2)Cc2ccco2)c(C(=O)Nc2cc(C)ccc2C)n1 | 58% (inactive)
CCOC(=O)c1ccc(NC(=O)Cn2nc(SC)c(S(=O)(=O)c3ccc(Cl)cc3)c2N)cc1 | 99% (inactive)
CCn1cc(C(=O)N2CCN(c3cccc(Cl)c3)CC2)c2cc(OC)c(OC)cc2c1=O | 54% (inactive)

Structure (SMILES) | survival
Cc1cc(C)c2c(=O)[nH]c(SCC(=O)NCCc3ccccc3)nc2n1 | 61% (inactive)
COc1cccc2c1ncc1c(-c3ccc(C)cc3)nn(-c3cccc([N+](=O)[O-])c3)c12 | 87% (inactive)
O=S(=O)(c1ccc2nc(Nc3ccc(Br)cc3F)ccc2c1)N1CCCCC1 | 70% (inactive)
O=C1N/C(=N/N=C\c2ccco2)SC1Cc1cccc(C(F)(F)F)c1 (centres undefined) | 56% (inactive)
COc1cc(CNCCCSc2nnnn2C)cc(Br)c1OC | 81% (inactive)
CCCN(C(=O)c1cc2c(Cl)nc3ccccc3c2s1)c1cccc(C)c1 | 31% (active)
CCOC(=O)Cn1c(=O)n(-c2ccccc2OC)c2nc(-c3ccccc3)nc(C(N)=O)c21 | -1% (active)
O=C(c1ccc2c(c1)OCO2)c1cn(Cc2ccc(Cl)cc2)c2ccc(F)cc2c1=O | 55% (active)
CCc1c(C)[nH][n+]2cnn(Cc3ccc(Cl)cc3)c2c1=O | 89% (inactive)
COc1ccc(-c2c3c(=O)n(C)c(=O)n(C)c3cn2-c2cccc(N)c2)cc1 | 79% (inactive)
O=c1[nH]c2ccc(N=Cc3ccccc3C(F)(F)F)cc2[nH]1 | 71% (active)
COc1ccc(-n2nnnc2SCC(=O)NCCc2ccccc2)cc1 | 53% (inactive)
COc1ccc(CNC(=O)Cc2coc3ccc(C)cc23)cc1 | 108% (inactive)
Cc1ccc(CN(Cc2ccco2)C(=O)COc2c(C)cc(C)cc2C)cc1 | 54% (inactive)
COc1ccc(NC(=O)c2nc(SCc3ccc(F)cc3)ncc2Cl)cc1 | 69% (inactive)
CC(C)(C)C1CCc2c(sc(NC(=O)c3ccco3)c2C(=O)Nc2ccccc2Cl)C1 (centres undefined) | 135% (inactive)
CC(=O)Nc1ccc(C(=O)CSc2nnc3scc(-c4ccccc4)n23)cc1 | 89% (inactive)
CC1(C)C(=O)N(CC(=O)Nc2ccc(Br)cc2F)c2ccccc21 | 89% (inactive)
COc1cccc(NC(=O)c2oc3ccccc3c2C)c1 | 106% (inactive)
CCCCc1c(C)nc2c(-c3ccc(Cl)cc3)c(C)[nH]n2c1=O | -2% (active)
O=C(c1cc(-c2ccc(Br)cc2)n[nH]1)N1CCN(S(=O)(=O)c2ccc(Br)cc2)CC1 | 79% (inactive)
COc1ccc(-c2cc(C(=O)OCC(=O)c3ccc(C)cc3)c3cccc(Cl)c3n2)cc1 | 65% (inactive)
Cc1ccc(C(=O)Oc2c(S(=O)(=O)c3ccccc3)c(C)nn2-c2ccccc2)cc1 | 90% (inactive)
O=C(CSc1nc(-c2ccc(F)cc2)cc(C(F)(F)F)n1)NCc1ccccc1 | 62% (inactive)
